# The whole screen tested about 340,000 compounds, of which about 330 (0.097%) were called active. The list comes from a sample in which actives are over-represented; it also holds similar structures and randomly drawn compounds. A number with no mark means an inactive call.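 The calls were made as follows: active = mean replicate inhibition of at least 30% and at least 1% of replicates passing that level; inconclusive = only one of the two criteria is met; inactive = neither criterion is met.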
# System: Voltage-dependent L-type calcium channel subunit alpha-1D (CaV1.3) ICDI/IQ interaction
# Assay: Primary screen for inhibitors of IQ motif and Ca2+-dependent inactivation inhibitor domain binding in CACNA1D, Förster resonance energy transfer in living cells, single-concentration test (AID 743397);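 also: 0% = median of the neutral control wells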
# Conditions: HEK cells, CFP/YFP FRET ICDI-IQ, plate reader, 10 min; at 12.3 µM; hits give high values; percent FRET-ratio fall versus neutral wells
row,SMILES,inhibition
1,CCCCCc1c(-c2ccc(OC)c(OC)c2)ncn1CCc1ccccc1OC,-11%
2,CCCCOCC1CN(CCCC)S(=O)(=O)c2c(Oc3ccc(F)cc3)cccc2O1 (stereo not drawn),-7.83%
3,Cc1cc(Br)cn2c(Cc3ccccc3C(F)(F)F)c(-c3ccc(C#N)cc3)nc12,-10%
4,O=C1Nc2ccccc2C1=NN=Cc1ccco1,-4.56%
5,COC(=O)Nc1nc2ccc(C(=O)C3CC3)cc2[nH]1,-11.2%
6,COC(=O)c1cc2c(c3c4ccccc4n(S(=O)(=O)c4cccc(C)c4)c13)C(=O)N(Cc1ccccc1)C2,-4.46%
7,CC(=NNC(N)=O)c1ccc(Cl)c(-n2cccc2)c1,-7.9%
8,CCCN1C(=O)c2[nH]nc(-c3ccccc3)c2C1c1ccccc1 (stereo not drawn),-3.81%
9,COC(=O)C1=C(C)NC(=S)NC1c1ccc(OC)cc1 (stereo not drawn),-4.39%
10,CCn1c(=N)c(C(=O)NCCCOC)cc2c(=O)n3cccc(C)c3nc21,45.8% (active)
11,CCOC(=O)C1=C(C(=O)OCC)C2N(Cc3ccc(C#N)cc3)c3ccccc3[C@@]23C[C@@H](C(=O)OC)N(S(=O)(=O)c2ccc(F)cc2)C3=N1 (stereo partly drawn),-8.5%
12,COC(=O)C1=C(C)N(Cc2ccc(C(F)(F)F)cc2)C(=NCc2ccc(C(F)(F)F)cc2)NC1c1cccc(Cl)c1 (stereo not drawn),-9.62%
13,Cn1c(=O)[nH]c(=O)c2c1nc(N1CCN(CCO)CC1)n2CCSc1nc2ccccc2s1,-4.96%
14,Cc1cc(OC(=O)c2ccccc2Cl)ccc1N1C(=O)CCC1=O,66.2% (active)
15,Cc1ccccc1C(=O)N[C@H](C(=O)N1CCC[C@H]1C(=O)NCc1ccccc1)C(C)C,-3.3%
16,COC(=O)C1=C(C)N(Cc2cccc(C(F)(F)F)c2)C(=NCc2ccccc2)NC1c1ccccc1C(F)(F)F (stereo not drawn),-1.85%
17,c1ccc(-c2ccc(OCCN3CCOCC3)cc2)cc1,-9.07%
18,COC(=O)[C@]12C[C@H](CC(=O)NCc3ccc(OC)c(OC)c3)C(=O)N(Cc3ccccc3)C1=C[C@H](C(C)C)O[C@@H]2C1CC1,-11.2%
19,CCCCc1c(-c2ccc(Cl)cc2)ncn1CCc1ccccc1OC,-10.1%
20,C=CC1=CCN(S(=O)(=O)C(C)(C)C)[C@@H]1CCO,-4.63%
21,CCc1cccc(OC2OC(CO)C(O)C(O)C2NC(C)=O)c1 (stereo not drawn),107% (active)
22,COc1cccc(CNC(=O)[C@H]2CCCN2C(=O)[C@H]2CCCN2C(=O)C2CCCCC2)c1,-4.37%

row,SMILES,inhibition
1,COCc1cc(N2CCN(C(=O)OC(C)(C)C)C[C@@H]2C)ccc1N1CCN(Cc2ccccc2)[C@H](C)C1,-8.69%
2,O=[N+]([O-])c1cccc(Nc2c3ccccc3nc3ccccc23)c1,87.1% (active)
3,COC(=O)[C@@]12C[C@@H](CC(=O)NCCCCc3ccccc3)C(=O)N(CCc3ccc(OC)c(OC)c3)C1=CCC(C)(C)C2,-8.1%
4,COC(=O)c1c(-c2ccc(OC)cc2)c2c(c3c4ccccc4n(S(=O)(=O)c4ccc(C)cc4)c13)C(=O)N(C)C2,-10.3%
5,O=C(Nc1ccc(C(F)(F)F)cc1)c1cccc(-n2cnnn2)c1,-5.18%
6,COc1cncc(-c2cnc3sc(NCCc4ccccn4)nn23)c1,-4.67%
7,COC(=O)[C@]12C[C@H](CC(=O)N3CCN(C(=O)C4CC4)CC3)C(=O)N(Cc3ccc4c(c3)OCO4)C1=C[C@H](C(C)(C)C)O[C@@H]2C,-7.42%
8,COc1ccccc1Cc1c(-c2ccc(F)cc2)nc2ccc(C)cn12,-8.77%
9,COc1ccc(C2=CN(Cc3ccccc3)C(c3ccc(OC)cc3)CC2=O)cc1 (stereo not drawn),-3.32%
10,CCc1ccc(C2=CC(=O)CC(C)(C)C2=O)cc1,-7.01%
11,COC(=O)[C@H](CC(C)C)NS(=O)(=O)c1c(F)cccc1F,-4.96%
12,O=C(NCc1ccccc1)[C@@H]1CCCN1C(=O)[C@H]1CCCN1C(=O)c1cccc(Cl)c1,-3.24%
13,COc1cccc(-c2cc(CNC(=O)[C@@H](Cc3ccccc3)NC(=O)[C@H]3O[C@@H](n4cnc(C(N)=O)n4)[C@H](O)[C@@H]3O)no2)c1,-2.93%
14,N#Cc1cccc(Nc2c3c(nc4ccccc24)CCCC3)c1,-2.56%
15,CCCCCn1c(=O)c(C(=O)OCC)c(Cl)c2ccccc21,-4.21%
16,O=S1(=O)c2ccc(Br)cc2-n2nncc2CN1Cc1cccc(Cl)c1,-9.71%
17,CCCN(CCC)CCNC(=O)c1cc2c(C)nc3ccccc3c2o1,-3.91%
18,COc1ccccc1C(=O)N1O[C@]23C=C[C@]14C[C@@H](O)CC[C@]4(C)C2CC[C@]1(C)[C@@H]([C@H](C)/C=C/[C@H](C)C(C)C)CC[C@H]13 (stereo partly drawn),-9.42%
19,Cc1nc2c(OCc3ccc(Cl)cc3)cccn2c1N(C)Cc1cccs1,-6.54%
20,CC1(C)OC(=O)C2=C(CC(CCc3ccccc3)OC2c2ccc(Cl)cc2)O1 (stereo not drawn),-9.52%
21,C=CC[C@]12C[C@@]3(O[C@H](c4ccc(C(F)(F)F)cc4)N=C3C[C@H](c3ccc(OC)cc3)[C@H]1C)N(C1CCN(Cc3ccccc3)CC1)C2=O,-3.62%

# — PubChem BioAssay AID743397 (Broad Institute, 2014)
